Assay [1] is described as follows: qHTS assay to identify small molecule agonists of the peroxisome proliferator-activated receptor delta (PPARd) signaling pathway - cell viability counter screen (AID 743211). Also: nearly all actives have a fitted effect of over 55% in size. The method, boiled down: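 Counter screen for cytotoxicity run in parallel with the PPARd reporter screen. Beta-lactamase reporter HEK293H cells exposed to compounds 17 h; ATP-based CellTiter-Glo luminescence quantified viability.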

Assay [2] deals with Peroxisome proliferator-activated receptor delta (Homo sapiens) (UniProt Q03181). Nature of the assay: qHTS assay to identify small molecule agonists of the peroxisome proliferator-activated receptor delta (PPARd) signaling pathway (AID 743212; calls by dose curve;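 also: HEK293H cells with PPARd UAS beta-lactamase reporter GeneBLAzer system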). Summed up:
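Beta-lactamase reporter read by fluorescence (LiveBLAzer B/G FRET, 2 h, room temperature). Test agents, in DMSO, incubated at 37 C with PPARd-bla HEK293H cells.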
Background: Quantitative high-throughput screening tests each substance at several concentrations.

Assay [3] shares this target. Nature of the assay: qHTS assay to identify small molecule antagonists of the peroxisome proliferator-activated receptor delta (PPARd) signaling pathway (AID 743215; active = well fitted inhibition curve with a large enough effect in the signal ratio in the repeat runs, not every such curve was filed as active; the % refers to the signal ratio;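 also: cells stimulated with agonist L165041 at 300 nM final during compound exposure; series mostly up to about 62 µM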). The method, boiled down: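 Agonist L165041 (300 nM final) added with compound to PPARd-bla HEK293H UAS-bla reporter cells; 17 h incubation at 37 C. Read-out: LiveBLAzer FRET substrate, 2 h at room temperature, fluorescence intensity.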

Assay [4] in a line: qHTS assay to identify small molecule agonists of the farnesoid-X-receptor (FXR) signaling pathway - cell viability counter screen (AID 743218). Also: nearly all actives have a fitted effect of over 45% in size. Summed up:
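Viability counter screen in the same wells: CellTiter-Glo luminescence, 30 min room-temperature incubation, measured after the beta-lactamase read. Cells were GeneBLAzer FXR-UAS-bla HEK 293T, compound-treated 16 h at 37C.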

Assay [5] is described as follows: qHTS assay to identify small molecule antagonists of the farnesoid-X-receptor (FXR) signaling pathway - cell viability counter screen (AID 743221; active = well fitted cell-killing curve with a large enough effect in the repeat runs, not every such curve was filed as active; also: nearly all actives have a fitted effect of over 50% in size). The method, boiled down: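 Multiplexed counter screen: viability of FXR-bla HEK 293T cells under agonist stimulation by chenodeoxycholic acid (50 uM, final) and test compound for 16 h at 37 C, measured by CellTiter-Glo luminescence in the reporter wells.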

A short description of assay [6]: qHTS assay to identify small molecule agonists of the vitamin D receptor (VDR) signaling pathway - cell viability counter screen (AID 743224). Also: series mostly up to about 63 µM; nearly all actives have a fitted effect of over 50% in size. The method, boiled down: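 Counter screen run in the same wells as the VDR-bla reporter assay: CellTiter-Glo luminescence, 30 min at room temperature, after 16 h compound treatment at 37C of cells pre-plated for 4 h.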
The nature of assay [7]: qHTS assay to identify small molecule antagonists of the vitamin D receptor (VDR) signaling pathway - cell viability counter screen (AID 743225). Also: nearly all actives have a fitted effect of over 50% in size. The method, boiled down: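 HEK293T VDR-bla; cpd + 1a,25-(OH)2D3 3 nM final, 16 h 37C/5% CO2; B/G FRET substrate 2 h RT; then CellTiter-Glo 30 min RT, luminescence.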
Assay [8] can be described thus: qHTS assay to identify small molecule agonists of the NFkB signaling pathway (AID 1159509; active = well fitted curve in the direction sought with a large enough effect in the signal ratio in the repeat runs, not every such curve was filed as active; the % refers to the signal ratio; also: series mostly up to about 61 µM). Summed up: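 Beta-lactamase reporter assay run in quantitative high-throughput format on an NF-kB-responsive ME-180 line, with 5 hr compound treatment and a FRET-based blue/green fluorescence readout.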
A short description of assay [9]: qHTS assay to identify small molecule agonists of the NFkB signaling pathway - cell viability counter screen (AID 1159515; calls by dose curve; also: series mostly up to about 61 µM; nearly all actives have a fitted effect of over 55% in size). Summed up:
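Read by CellTiter-Glo luminescence (30 min, room temperature) in the wells also used for the beta-lactamase FRET read. ME-180 NFkB-bla cells at 2,000 per well were plated overnight, then exposed to compound for 5 hr at 37 C.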

The nature of assay [10]: qHTS assay to identify small molecule agonists of the endoplasmic reticulum stress response signaling pathway (AID 1159516; active = well fitted activation curve with a large enough effect in the signal ratio in the repeat runs, not every such curve was filed as active; the % refers to the signal ratio). The method, boiled down: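 Ratiometric FRET readout (405 nm excitation; 460 and 530 nm emission) of a beta-lactamase gene driven by the ER stress response element, after 2 hr substrate loading. HeLa ESRE-bla cells were seeded overnight and treated with compounds for only 5 hr at 37 C.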

Assay [11] is described as follows: qHTS assay to identify small molecule agonists of the endoplasmic reticulum stress response signaling pathway - cell viability counter screen (AID 1159517; calls by dose curve; also: series mostly up to about 61 µM; nearly all actives have a fitted effect of over 50% in size). Summed up:
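Cytotoxicity of test compounds toward ESRE-bla HeLa cells was assessed after 5 hr exposure. The luminescent CellTiter-Glo signal was measured 30 min after reagent addition.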

Assay [12] in a line: qHTS assay to identify small molecule antagonists of the retinoid-related orphan receptor gamma (ROR-gamma) signaling pathway - cell viability counter screen (AID 1159520). Also: nearly all actives have a fitted effect of over 50% in size. The method, boiled down: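 Tet-on ROR gamma CHO cells (1,000/well) were plated 4 hr, given compounds in DMSO for 2 hr at 37 C, then induced with 1 uM final doxycycline for 16 hr. Viability was read as ATP by CellTiter-Glo luminescence after 30 min.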

In assay [13] the target is Nuclear receptor ROR-gamma (Homo sapiens) (UniProt P51449). Kind of assay: qHTS assay to identify small molecule antagonists of the retinoid-related orphan receptor gamma (ROR-gamma) signaling pathway (AID 1159521; also: nearly all actives have a fitted effect of over 50% in size; also: potency is read from the fitted curve at half-maximal effect). The method, boiled down: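 Cells were plated, rested 4 h at 37 C, exposed to compounds for 2 h, then given 1 uM final doxycycline hyclate to induce RORγ expression. After 16 h, ONE-Glo luminescence from the ROR response element reporter was measured.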

In assay [14] the target is Bile acid receptor (Homo sapiens) (UniProt Q96RI1). Nature of the assay: qHTS assay to identify small molecule agonists of the farnesoid-X-receptor (FXR) signaling pathway (AID 743220; active = well fitted activation curve with a large enough effect in the signal ratio in the repeat runs, not every such curve was filed as active; the % refers to the signal ratio). The method, boiled down: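 FXR-UAS-bla HEK 293T cells carrying a UAS-driven beta-lactamase reporter were plated for 5 h at 37C/5% CO2, then exposed to DMSO-dissolved Tox21 10K compounds for 16 h at 37C. A LiveBLAzer B/G FRET substrate was loaded for 2 h at room temperature before fluorescence reading.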

The target of assay [15] is Vitamin D3 receptor (Homo sapiens) (UniProt P11473). Kind of assay: qHTS assay to identify small molecule agonists of the vitamin D receptor (VDR) signaling pathway (AID 743222; calls by dose curve). The method, boiled down:
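Agonist mode, beta-lactamase reporter: fluorescence from LiveBLAzer B/G FRET substrate (2 h, room temperature) read after 16 h compound treatment at 37 C of VDR-bla cells, which were pre-incubated 4 h after seeding.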

Assay [16] shares this target. Nature of the assay: qHTS assay to identify small molecule antagonists of the vitamin D receptor (VDR) signaling pathway (AID 743223; active = well fitted inhibition curve with a large enough effect in the signal ratio in the repeat runs, not every such curve was filed as active; the % refers to the signal ratio). Summed up: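 Cells carrying a VDR-driven beta-lactamase reporter (VDR-bla) were co-treated with compound and 3 nM final 1alpha,25-dihydroxyvitamin D3 for 16 h at 37C; reporter activity was measured as FRET substrate fluorescence after 2 h at room temperature.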

Assay [17] is described as follows: qHTS assay to identify small molecule agonists of the AP-1 signaling pathway - cell viability counter screen (AID 1159525; calls by dose curve; also: nearly all actives have a fitted effect of over 55% in size). The method, boiled down:
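Each titration point was normalised to DMSO and tetra n-octyl ammonium bromide controls. The read was Cell Titer Glo luminescence after 30 min at RT, following 5 h compound exposure of ME-180 AP-1-bla cells at 37 °C.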

Assay [18] deals with Bile acid receptor (Homo sapiens) (UniProt Q96RI1). Kind of assay: qHTS assay to identify small molecule antagonists of the farnesoid-X-receptor (FXR) signaling pathway (AID 743217; active = well fitted inhibition curve with a large enough effect in the signal ratio in the repeat runs, not every such curve was filed as active; the % refers to the signal ratio). Summed up: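 Antagonist mode: chenodeoxycholic acid at 50 uM final stimulates a UAS-driven beta-lactamase reporter in HEK 293T FXR-bla cells during 16 h, 37C compound exposure. Read-out is FRET substrate fluorescence after 2 h at room temperature.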

Assay [19] is described as follows: qHTS assay to identify small molecule antagonists of the peroxisome proliferator-activated receptor delta (PPARd) signaling pathway - cell viability counter screen (AID 743213). Also: nearly all actives have a fitted effect of over 50% in size. Summed up: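 Viability counter-screen, qHTS format: PPARd-bla HEK293H, L165041 300 nM final, 17 h compound exposure at 37 C, CellTiter-Glo luminescence after 30 min RT.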
Assay [20] in a line: qHTS assay to identify small molecule agonists of the AP-1 signaling pathway (AID 1159526; calls by dose curve).

The text below walks through data of PubChem BioAssay (Tox21).

Records with an inconclusive call do not appear. Unmarked numbers belong to inactive results. Active and inactive are the calls of the source. Unless noted, calls follow the shape of the dose curve; as a rule, active = well fitted curve in the direction sought with a large enough effect in the repeat runs; inconclusive = weak or mixed curves; inactive = no such curve, though single readings can be large; an effect the other way counts as inactive or inconclusive.

Sequence of Vitamin D3 receptor (Homo sapiens) (P11473 whole entry, looked up): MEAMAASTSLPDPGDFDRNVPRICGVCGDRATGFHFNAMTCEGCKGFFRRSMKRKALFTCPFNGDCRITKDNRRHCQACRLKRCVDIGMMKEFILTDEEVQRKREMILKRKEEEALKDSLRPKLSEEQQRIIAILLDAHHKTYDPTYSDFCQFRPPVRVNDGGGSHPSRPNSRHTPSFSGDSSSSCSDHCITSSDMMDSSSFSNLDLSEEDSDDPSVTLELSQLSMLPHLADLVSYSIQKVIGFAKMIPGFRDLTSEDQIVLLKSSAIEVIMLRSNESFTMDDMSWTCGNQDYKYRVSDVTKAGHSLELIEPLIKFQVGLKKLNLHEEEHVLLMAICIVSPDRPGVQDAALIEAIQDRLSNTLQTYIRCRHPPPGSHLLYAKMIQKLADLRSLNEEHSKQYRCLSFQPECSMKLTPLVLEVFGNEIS
Sequence of Bile acid receptor (Homo sapiens) (Q96RI1 whole entry, looked up): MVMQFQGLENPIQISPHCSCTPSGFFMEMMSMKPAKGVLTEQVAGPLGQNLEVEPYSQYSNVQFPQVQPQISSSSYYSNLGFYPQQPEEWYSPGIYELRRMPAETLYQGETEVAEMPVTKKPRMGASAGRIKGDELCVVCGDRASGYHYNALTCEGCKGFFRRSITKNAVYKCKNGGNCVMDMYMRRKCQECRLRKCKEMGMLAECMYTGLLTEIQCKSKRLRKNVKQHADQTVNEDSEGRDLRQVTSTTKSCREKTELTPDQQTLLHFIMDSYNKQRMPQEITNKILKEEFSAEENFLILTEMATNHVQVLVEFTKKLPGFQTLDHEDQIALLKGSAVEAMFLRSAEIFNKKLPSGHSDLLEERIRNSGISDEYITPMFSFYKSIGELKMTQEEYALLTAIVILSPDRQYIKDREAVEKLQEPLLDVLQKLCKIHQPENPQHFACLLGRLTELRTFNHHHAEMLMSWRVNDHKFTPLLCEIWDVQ
Sequence of Peroxisome proliferator-activated receptor delta (Homo sapiens) (Q03181 whole entry, looked up): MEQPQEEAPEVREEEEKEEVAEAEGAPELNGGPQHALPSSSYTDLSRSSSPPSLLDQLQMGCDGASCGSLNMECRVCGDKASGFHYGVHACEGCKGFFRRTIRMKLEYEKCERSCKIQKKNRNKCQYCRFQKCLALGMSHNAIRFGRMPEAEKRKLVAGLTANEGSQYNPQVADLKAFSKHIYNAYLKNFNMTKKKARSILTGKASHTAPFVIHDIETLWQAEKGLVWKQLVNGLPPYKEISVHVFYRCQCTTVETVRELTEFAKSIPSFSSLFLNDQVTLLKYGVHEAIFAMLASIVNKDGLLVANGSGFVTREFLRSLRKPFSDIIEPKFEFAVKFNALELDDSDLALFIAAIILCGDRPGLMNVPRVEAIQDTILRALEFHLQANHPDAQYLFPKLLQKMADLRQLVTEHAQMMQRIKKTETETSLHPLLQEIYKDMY

On to `COc1ccccc1OCC(O)COC(N)=O` (centres undefined), for which the Potency entry in [1], in assay [4], in [6], in assay [7], in assay [12] and in [13] was “inactive” in each case. For the same compound, the compound was classed as inactive in assay [2], in [3], in assay [5], in assay [8], in assay [9] and in [10]. Also, the compound was called inactive in assay [11].
For `COc1ccc(Nc2ccc(OC)cc2)cc1`, the Potency entry in assay [1], in assay [4], in assay [6], in assay [7], in assay [12] and in assay [13] was “inactive” throughout. Also, the compound was called inactive in [14], in assay [15], in assay [16], in assay [8], in [9] and in assay [10]. The compound was called inactive in assay [11] and in assay [17].
On to `O=Cc1ccc(O)c(O)c1O`, for which the Potency result in [4], in [7], in assay [12] and in assay [13] was “inactive” each time. Further, the compound was classed as inactive in [14], in assay [5], in assay [8], in assay [9], in assay [10] and in [11]. Moreover, in [17], the outcome was inactive.
In the case of `Cc1cc2nc(N)sc2cc1C`, the Potency result in assay [1], in assay [4], in assay [6], in assay [7], in assay [12] and in assay [13] was “inactive” throughout. Besides, the compound was called inactive in [18], in assay [14], in assay [5], in assay [15], in [16] and in assay [8]. The result in assay [9], in assay [10], in assay [11] and in assay [17] was inactive.
As for `CC[C@H]1CC[C@H](NCc2cc3c(cc2OC)[C@H]2C[C@H]2C(=O)N3C)[C@H](c2ccccc2)N1`, the outcome in assay [2], in assay [8], in [9], in assay [10], in assay [11] and in assay [17] was inactive. In addition, the Potency result in [4], in [7] and in [12] was “inactive” each time. The Potency in assay [13] is 30.6 µM (active).
Take `O=Cc1ccc(F)c(Br)c1`: the Potency result in assay [1], in [19], in assay [4], in assay [6], in assay [12] and in [13] was “inactive” in each case. In addition, the Potency result in assay [20] was “inactive”. In addition, the outcome in [2], in assay [3], in assay [5], in [15], in [16] and in assay [8] was inactive. For the same compound, the compound was called inactive in assay [9], in assay [10] and in assay [11].
As to `CC1=C(CC(=O)O)c2cc(F)ccc2/C1=C\c1ccc(S(C)(=O)=O)cc1`, the Potency result in assay [1], in [4], in assay [6], in assay [7], in assay [12] and in [13] was “inactive” each time. Moreover, the compound was classed as inactive in assay [5], in assay [8], in assay [9], in assay [10], in assay [11] and in assay [17].
`CCCCNC(=S)NCCCC`: the Potency entry in [19], in assay [4], in [7], in [12] and in assay [13] was “inactive” throughout. The compound was classed as inactive in assay [5], in [15], in [16], in assay [8], in assay [9] and in assay [10]. The call in assay [11] and in assay [17] was inactive.
In the case of `COc1ccc(S(=O)(=O)Nc2nnc(CC(C)C)s2)cc1`, the Potency entry in assay [1], in assay [19], in assay [6], in assay [7], in assay [12] and in assay [13] was “inactive” throughout. In addition, the Potency result in assay [20] was “inactive”. Moreover, the call in [2], in [5], in assay [8], in [9], in assay [10] and in assay [11] was inactive.
Regarding `O=C1CCN(c2ccccc2)N1`, the Potency entry in assay [1], in assay [12] and in [13] was “inactive” throughout. The outcome in assay [18], in [14], in assay [5], in assay [8], in assay [9] and in [10] was inactive. Besides, the outcome in assay [11] and in assay [17] was inactive.
